Experimental data: publication PMC7862700, “An all-to-all approach to the identification of sequence-specific readers for epigenetic DNA modifications on cytosine”

Experiments:
Assay in all cases: DAPPL (digital affinity profiling via proximity ligation, sequencing); 10 mM Tris-HCl pH 7.5, 50 mM NaCl, 1 mM DTT, 4% glycerol, room temperature, 30 min; GST-TFs on glutathione beads, 16-mer random dsDNA library, 0.1% formaldehyde crosslink after washing; high values mean tight binding
FEV = biological target: T1, FEV (Homo sapiens, UniProt Q99581 1-238); conditions: protein: recombinant; tags: N-terminal GST; dsDNA, one strand shown
T1 sequence: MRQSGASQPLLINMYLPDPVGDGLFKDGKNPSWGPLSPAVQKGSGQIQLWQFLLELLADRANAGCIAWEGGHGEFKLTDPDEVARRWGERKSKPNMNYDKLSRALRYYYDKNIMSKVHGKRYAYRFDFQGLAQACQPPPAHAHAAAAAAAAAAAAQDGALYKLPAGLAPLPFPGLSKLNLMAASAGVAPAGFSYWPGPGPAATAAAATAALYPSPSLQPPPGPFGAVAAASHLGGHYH
Procedure, shortened: (§1)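 Human transcription factors carrying a GST fusion were produced in yeast, bound to glutathione beads, tagged with DNA barcodes and pooled together with a tag-only sample. Each pool was held with 200 nmole of a random double-stranded 16-mer DNA library in Tris/NaCl/DTT/glycerol buffer for 30 min at room temperature, then washed, crosslinked in 0.1% formaldehyde, proximity-ligated with BsaI/T4 ligase (1 h, 37 °C), PCR-amplified and sequenced on an Illumina NextSeq500. Binding signal is the read frequency of each hexamer for a given factor divided by its frequency in the tag-only sample.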

ETV5 = ETV5 (Homo sapiens, UniProt P41161 1-510); conditions: protein: recombinant; tags: N-terminal GST; dsDNA, one strand shown
Procedure, shortened: as §1

HSF1 = HSF1 (Homo sapiens, UniProt Q00613 1-529); conditions: protein: recombinant; tags: N-terminal GST; chain copies: 3; dsDNA, one strand shown
Procedure, shortened: as §1

SPIC = biological target: T2, SPIC (Homo sapiens, UniProt Q8N5J4 1-248); conditions: protein: recombinant; tags: N-terminal GST; dsDNA, one strand shown
T2 sequence: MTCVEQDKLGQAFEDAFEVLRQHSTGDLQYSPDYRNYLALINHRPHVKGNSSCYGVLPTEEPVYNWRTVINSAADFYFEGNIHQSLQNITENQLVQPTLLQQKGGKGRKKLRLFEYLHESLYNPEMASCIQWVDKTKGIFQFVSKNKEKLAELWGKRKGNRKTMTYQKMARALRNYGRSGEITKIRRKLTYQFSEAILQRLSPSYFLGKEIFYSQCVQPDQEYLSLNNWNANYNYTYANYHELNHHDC
Procedure, shortened: as §1

ELF4 = ELF4 (Homo sapiens, UniProt Q99607 1-663); conditions: protein: recombinant; tags: N-terminal GST; dsDNA, one strand shown
Procedure, shortened: as §1

ELK4 = biological target: T3, ELK4 (Homo sapiens, UniProt P28324-2 1-405); conditions: protein: recombinant; tags: N-terminal GST; dsDNA, one strand shown
T3 sequence: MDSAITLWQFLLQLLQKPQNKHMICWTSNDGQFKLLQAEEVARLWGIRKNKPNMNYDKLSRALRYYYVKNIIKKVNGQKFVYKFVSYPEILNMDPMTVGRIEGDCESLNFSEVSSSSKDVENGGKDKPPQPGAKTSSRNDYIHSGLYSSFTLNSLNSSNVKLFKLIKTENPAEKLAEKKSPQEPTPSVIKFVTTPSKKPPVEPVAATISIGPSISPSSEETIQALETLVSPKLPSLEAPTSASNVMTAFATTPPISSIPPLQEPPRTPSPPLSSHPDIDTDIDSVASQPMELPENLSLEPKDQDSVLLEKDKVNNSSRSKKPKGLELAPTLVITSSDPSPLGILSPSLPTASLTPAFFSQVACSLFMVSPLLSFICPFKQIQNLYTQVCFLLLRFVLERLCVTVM
Procedure, shortened: as §1

ETV2 = biological target: T4, ETV2 (Homo sapiens, UniProt O00321 1-342); conditions: protein: recombinant; tags: N-terminal GST; dsDNA, one strand shown
T4 sequence: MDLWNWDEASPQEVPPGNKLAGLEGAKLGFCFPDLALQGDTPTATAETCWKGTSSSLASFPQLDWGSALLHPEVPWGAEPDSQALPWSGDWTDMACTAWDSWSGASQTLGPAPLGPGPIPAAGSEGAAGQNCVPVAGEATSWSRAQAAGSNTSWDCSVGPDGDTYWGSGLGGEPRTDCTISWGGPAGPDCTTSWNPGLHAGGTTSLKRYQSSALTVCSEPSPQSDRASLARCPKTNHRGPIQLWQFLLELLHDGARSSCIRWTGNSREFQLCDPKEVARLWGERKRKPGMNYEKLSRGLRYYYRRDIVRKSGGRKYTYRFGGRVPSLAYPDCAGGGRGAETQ
Procedure, shortened: as §1

ELF3 = biological target: T5, ELF3 (Homo sapiens, UniProt P78545 1-371); conditions: protein: recombinant; tags: N-terminal GST; dsDNA, one strand shown
T5 sequence: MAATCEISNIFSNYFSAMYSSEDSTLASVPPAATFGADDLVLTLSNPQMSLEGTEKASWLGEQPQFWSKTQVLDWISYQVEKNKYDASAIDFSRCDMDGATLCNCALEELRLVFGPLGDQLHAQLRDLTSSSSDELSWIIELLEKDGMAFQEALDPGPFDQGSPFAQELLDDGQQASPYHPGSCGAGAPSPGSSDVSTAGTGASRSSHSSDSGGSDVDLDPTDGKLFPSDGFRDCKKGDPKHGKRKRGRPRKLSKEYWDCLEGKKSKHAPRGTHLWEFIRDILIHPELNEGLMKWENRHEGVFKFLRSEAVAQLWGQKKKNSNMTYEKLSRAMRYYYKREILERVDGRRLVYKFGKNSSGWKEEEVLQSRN
Procedure, shortened: as §1

CRX = CRX (Homo sapiens, UniProt O43186 1-299); conditions: protein: recombinant; tags: N-terminal GST; dsDNA, one strand shown
Procedure, shortened: as §1

ETV1 = ETV1 (Homo sapiens, UniProt P50549 1-477); conditions: protein: recombinant; tags: N-terminal GST; dsDNA, one strand shown
Procedure, shortened: as §1

Sequence of ETV5 (P41161 whole entry): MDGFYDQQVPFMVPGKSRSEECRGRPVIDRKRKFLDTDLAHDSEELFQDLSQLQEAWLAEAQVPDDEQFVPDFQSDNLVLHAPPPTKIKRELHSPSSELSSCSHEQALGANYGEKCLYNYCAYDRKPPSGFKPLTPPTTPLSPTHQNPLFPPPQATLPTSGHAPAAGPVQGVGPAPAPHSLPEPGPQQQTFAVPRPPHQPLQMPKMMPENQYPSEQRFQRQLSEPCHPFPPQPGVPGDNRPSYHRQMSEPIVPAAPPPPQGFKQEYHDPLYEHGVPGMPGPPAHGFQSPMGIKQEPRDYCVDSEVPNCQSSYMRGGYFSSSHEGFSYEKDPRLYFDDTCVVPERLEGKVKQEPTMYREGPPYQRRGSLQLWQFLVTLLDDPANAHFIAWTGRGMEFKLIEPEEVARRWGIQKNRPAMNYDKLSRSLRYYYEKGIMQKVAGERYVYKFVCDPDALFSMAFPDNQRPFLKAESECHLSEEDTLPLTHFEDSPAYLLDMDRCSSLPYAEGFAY
Sequence of HSF1 (Q00613 whole entry): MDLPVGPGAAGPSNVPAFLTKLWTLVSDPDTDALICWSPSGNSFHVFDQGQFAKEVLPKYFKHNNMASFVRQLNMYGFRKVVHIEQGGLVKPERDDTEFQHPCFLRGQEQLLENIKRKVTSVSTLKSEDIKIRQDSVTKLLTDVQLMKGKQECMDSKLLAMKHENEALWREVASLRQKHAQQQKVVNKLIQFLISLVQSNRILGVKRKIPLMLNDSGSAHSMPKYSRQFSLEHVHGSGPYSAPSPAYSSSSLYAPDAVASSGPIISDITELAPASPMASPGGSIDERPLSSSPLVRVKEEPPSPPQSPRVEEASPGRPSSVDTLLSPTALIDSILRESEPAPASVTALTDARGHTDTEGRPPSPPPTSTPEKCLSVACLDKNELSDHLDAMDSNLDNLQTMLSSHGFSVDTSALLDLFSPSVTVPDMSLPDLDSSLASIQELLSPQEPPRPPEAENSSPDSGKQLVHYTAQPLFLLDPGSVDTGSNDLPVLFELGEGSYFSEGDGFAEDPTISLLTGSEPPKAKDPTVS
Sequence of ELF4 (Q99607 whole entry): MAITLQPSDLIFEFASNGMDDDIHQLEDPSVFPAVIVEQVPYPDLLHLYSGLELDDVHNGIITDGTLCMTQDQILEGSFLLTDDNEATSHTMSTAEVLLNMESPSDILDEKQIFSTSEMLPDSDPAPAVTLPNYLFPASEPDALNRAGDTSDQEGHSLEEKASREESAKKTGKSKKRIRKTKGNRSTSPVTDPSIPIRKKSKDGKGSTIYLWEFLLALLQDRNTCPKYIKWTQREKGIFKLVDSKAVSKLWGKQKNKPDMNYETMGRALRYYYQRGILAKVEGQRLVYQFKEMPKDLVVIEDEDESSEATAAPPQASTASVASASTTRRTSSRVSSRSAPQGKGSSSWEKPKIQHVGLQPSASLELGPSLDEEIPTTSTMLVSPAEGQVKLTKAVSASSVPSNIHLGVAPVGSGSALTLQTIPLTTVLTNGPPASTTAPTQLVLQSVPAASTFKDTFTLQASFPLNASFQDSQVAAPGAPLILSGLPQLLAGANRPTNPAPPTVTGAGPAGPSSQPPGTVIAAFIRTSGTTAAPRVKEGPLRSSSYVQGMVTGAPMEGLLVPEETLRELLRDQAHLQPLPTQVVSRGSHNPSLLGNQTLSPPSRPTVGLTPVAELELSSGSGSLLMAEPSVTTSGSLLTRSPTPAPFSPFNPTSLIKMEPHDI
Sequence of ETV1 (P50549 whole entry): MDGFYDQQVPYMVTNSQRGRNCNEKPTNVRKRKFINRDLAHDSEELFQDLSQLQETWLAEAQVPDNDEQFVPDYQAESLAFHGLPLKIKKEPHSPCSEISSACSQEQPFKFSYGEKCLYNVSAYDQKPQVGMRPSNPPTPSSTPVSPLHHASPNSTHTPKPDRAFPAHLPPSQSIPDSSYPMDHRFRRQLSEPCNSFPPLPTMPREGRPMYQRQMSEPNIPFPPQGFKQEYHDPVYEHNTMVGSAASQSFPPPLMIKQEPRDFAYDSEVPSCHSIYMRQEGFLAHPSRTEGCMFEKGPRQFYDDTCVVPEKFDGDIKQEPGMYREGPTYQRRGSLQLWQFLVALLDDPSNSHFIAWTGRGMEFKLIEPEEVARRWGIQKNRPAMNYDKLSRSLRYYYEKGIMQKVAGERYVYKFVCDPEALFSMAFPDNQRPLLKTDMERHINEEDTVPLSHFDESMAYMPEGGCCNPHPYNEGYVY
Sequence of CRX (O43186 whole entry): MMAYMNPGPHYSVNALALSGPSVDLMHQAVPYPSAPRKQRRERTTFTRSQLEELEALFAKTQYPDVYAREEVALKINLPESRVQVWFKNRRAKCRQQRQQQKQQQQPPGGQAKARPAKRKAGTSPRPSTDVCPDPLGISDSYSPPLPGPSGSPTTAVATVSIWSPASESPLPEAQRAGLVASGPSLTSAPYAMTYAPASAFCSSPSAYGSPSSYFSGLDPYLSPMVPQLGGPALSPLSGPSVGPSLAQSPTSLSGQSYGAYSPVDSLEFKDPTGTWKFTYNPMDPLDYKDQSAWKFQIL

ATAACA was tested, and the binding signal (FEV) was 1.28 fold enrichment (6-mer frequency, TF over GST control), the binding signal (ETV5) was 1.25 fold enrichment (6-mer frequency, TF over GST control) and the binding signal (HSF1) was 1.2 fold enrichment (6-mer frequency, TF over GST control). The binding signal (SPIC) was 1.31 fold enrichment (6-mer frequency, TF over GST control), the binding signal (ELF4) was 1.28 fold enrichment (6-mer frequency, TF over GST control) and the binding signal (ELK4) was 1.2 fold enrichment (6-mer frequency, TF over GST control). The binding signal (ETV2) was 1.28 fold enrichment (6-mer frequency, TF over GST control), the binding signal (ELF3) was 1.21 fold enrichment (6-mer frequency, TF over GST control) and the binding signal (CRX) was 1.39 fold enrichment (6-mer frequency, TF over GST control). The binding signal (ETV1) was 1.24 fold enrichment (6-mer frequency, TF over GST control).
AGATTT was tested, and the binding signal (FEV) was 1.16 fold enrichment (6-mer frequency, TF over GST control), the binding signal (ETV5) was 1.2 fold enrichment (6-mer frequency, TF over GST control) and the binding signal (HSF1) was 1.75 fold enrichment (6-mer frequency, TF over GST control). For the same sequence, the binding signal (SPIC) was 1.06 fold enrichment (6-mer frequency, TF over GST control), the binding signal (ELF4) was 1.16 fold enrichment (6-mer frequency, TF over GST control) and the binding signal (ELK4) was 1.25 fold enrichment (6-mer frequency, TF over GST control). For the same sequence, the binding signal (ETV2) was 1.05 fold enrichment (6-mer frequency, TF over GST control), the binding signal (ELF3) was 1.21 fold enrichment (6-mer frequency, TF over GST control) and the binding signal (CRX) was 1.84 fold enrichment (6-mer frequency, TF over GST control). For the same sequence, the binding signal (ETV1) was 1.15 fold enrichment (6-mer frequency, TF over GST control).
With TAGCCC the binding signal (FEV) was 1.21 fold enrichment (6-mer frequency, TF over GST control), the binding signal (ETV5) was 1.18 fold enrichment (6-mer frequency, TF over GST control) and the binding signal (HSF1) was 1.19 fold enrichment (6-mer frequency, TF over GST control). For the same sequence, the binding signal (SPIC) was 1.23 fold enrichment (6-mer frequency, TF over GST control), the binding signal (ELF4) was 1.28 fold enrichment (6-mer frequency, TF over GST control) and the binding signal (ELK4) was 1.15 fold enrichment (6-mer frequency, TF over GST control). For the same sequence, the binding signal (ETV2) was 1.15 fold enrichment (6-mer frequency, TF over GST control), the binding signal (ELF3) was 1.08 fold enrichment (6-mer frequency, TF over GST control) and the binding signal (CRX) was 1.36 fold enrichment (6-mer frequency, TF over GST control). For the same sequence, the binding signal (ETV1) was 1.12 fold enrichment (6-mer frequency, TF over GST control).
With AATTAT the binding signal (FEV) was 1.25 fold enrichment (6-mer frequency, TF over GST control), the binding signal (ETV5) was 1.29 fold enrichment (6-mer frequency, TF over GST control) and the binding signal (HSF1) was 1.55 fold enrichment (6-mer frequency, TF over GST control). The binding signal (SPIC) was 1.33 fold enrichment (6-mer frequency, TF over GST control), the binding signal (ELF4) was 1.16 fold enrichment (6-mer frequency, TF over GST control) and the binding signal (ELK4) was 1.12 fold enrichment (6-mer frequency, TF over GST control). The binding signal (ETV2) was 1.28 fold enrichment (6-mer frequency, TF over GST control), the binding signal (ELF3) was 1.27 fold enrichment (6-mer frequency, TF over GST control) and the binding signal (CRX) was 2.05 fold enrichment (6-mer frequency, TF over GST control). For the same sequence, the binding signal (ETV1) was 1.26 fold enrichment (6-mer frequency, TF over GST control).
